From PubChem BioAssay (NCI)
The panel holds about 83,000 compounds, 20% with a hit somewhere; the sample as a whole holds those more often.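 Single-dose data. Exposure time 48 hours. Values below 10 considered active.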 Unmarked numbers belong to inactive results. Calls of active or inactive are those of the source.

Legend:
Assay in all cases: NCI-60 one-dose screen, 48 h (100 = growth as untreated, 0 = no growth, -100 = all killed)
Conditions in all cases: 10 µM unless noted
[1] = system: SR leukemia
[2] = system: RPMI-8226 leukemia
[3] = system: OVCAR-8 ovarian
[4] = system: OVCAR-5 ovarian
[5] = system: OVCAR-4 ovarian
[6] = system: SK-OV-3 ovarian
[7] = system: IGROV1 ovarian
[8] = system: OVCAR-3 ovarian
[9] = system: HS 578T breast
[10] = system: NCI/ADR-RES ovarian
[11] = system: T-47D breast
[12] = system: BT-549 breast
[13] = system: MDA-MB-435 melanoma
[14] = system: SW-620 colon
[15] = system: MCF7 breast
[16] = system: HCT-116 colon
[17] = system: KM12 colon
[18] = system: HCC-2998 colon

| SMILES | growth [1] | growth [2] | growth [3] | growth [4] | growth [5] | growth [6] | growth [7] | growth [8] | growth [9] | growth [10] | growth [11] | growth [12] | growth [13] | growth [14] | growth [15] | growth [16] | growth [17] | growth [18] [%] |
| --- | --- | --- | --- | --- | --- | --- | --- | --- | --- | --- | --- | --- | --- | --- | --- | --- | --- | --- |
| CC[n+]1c(C)ccc2cc(C)ccc21 | 94.4% | 101% | 88.4% | 109% | 106% | 97.8% | 104% | 104% | 112% | 104% | 91.3% | 95% | 118% | 99.5% | 94.1% | 97.1% | 80.7% |  |
| CC(=O)CCS(=O)c1ccccc1 (stereo not given) | 85.1% | 104% | 104% | 108% | 106% | 110% | 105% | 101% | 98.4% | 99.1% | 100% | 119% | 111% | 98% | 91.6% |  | 97.9% | 91.7 |
| Cc1cc2c(-c3nc4ccccc4[nH]3)c(O)c(O)cc2c(O)c1-c1c(C)cc2c(-c3nc4ccccc4[nH]3)c(O)c(O)cc2c1O | 6% (active) | 9.72% (active) | -6.85% (active) | 26.2% | 6.83% (active) | -35.6% (active) | 12.7% | 20.6% | 4.85% (active) | -12.6% (active) | -16.7% (active) | -6.04% (active) |  | 23.4% | 5.3% (active) | 7.37% (active) | -38.6% (active) | 19.5 |
| CC(C)(C)c1ccc([I+]c2ccc(C(C)(C)C)cc2)cc1 | 5.64% (active) | -19.9% (active) | 7.15% (active) | 49.6% | 18.3% | 30.3% | 20.9% | 2.92% (active) | 29.1% | 90.2% | 11.3% | -5.08% (active) |  | 14.9% | 7.68% (active) | 7.47% (active) | -30.6% (active) | 13.4 |
| O=C(NCCO)C(F)(F)F | 98.7% | 109% | 103% | 96.6% | 118% | 100% | 106% | 101% | 106% | 106% | 95.8% | 106% | 108% | 105% | 95.6% | 108% | 107% | 97 |
| COc1ccc(CN2C(=O)/C(=C\C(=O)c3ccc(OCCN4CCCC4)cc3)c3ccccc32)cc1 | -14.2% (active) | -4.7% (active) | 86.5% | 77.6% | 60.4% | 101% | 81.4% | 49.6% | 84.2% | 85.8% | 57.8% | 92.5% | 90.2% | 3.07% (active) | 32.4% |  | 85.4% | 101 |
| Cc1c(Cc2ccccc2)c(=O)oc2c(C)c(OCC(=O)n3nc(C#N)cc3N)ccc12 | 90.3% | 100% | 102% | 104% | 93% | 93.8% | 103% | 104% | 99.2% | 102% | 81.9% | 90.3% |  | 101% | 89.7% | 95.3% | 98.7% | 104 |
| COc1ccc(C2=NN(C(=O)c3cc(-c4ccc(C)cc4)nc4ccccc34)C(c3cc(-c4ccccc4)nn3-c3ccccc3)C2)cc1 (stereo not given) | 89.5% | 78.1% | 93.3% | 102% | 93.3% | 112% | 98.3% | 84.4% | 95.8% | 92.5% | 72.7% | 90.6% | 102% | 96.7% | 88.4% | 81.4% | 90.8% | 102 |
| COc1cc2ncnc(-n3ncc4cc(NC(=O)Nc5ccc(Cl)c(Cl)c5)ccc43)c2cc1OC | 9.64% (active) | -0.257% (active) | 2.71% (active) | -33.1% (active) | -32.3% (active) | -24.9% (active) | -58.3% (active) | -65.5% (active) | -5% (active) | -30.7% (active) | -0.727% (active) | -26.9% (active) | -31.1% (active) | -32.4% (active) | -34.8% (active) |  | 0.483% (active) | 15.4 |
